Molecules are shown by their SMILES. Results filed as inconclusive are left out. Calls of active or inactive are those of the source. How the source made its calls: active means hit-call score of the fitted dose curve at least 0.9, where 1 is the maximum; inconclusive means response in the unintended direction; inactive means score below 0.9.

Chain of Ratio of Nucleoli Translocation and Cytoplasm, AR (gene 367) (P10275 whole entry, looked up, the tested form may be a part): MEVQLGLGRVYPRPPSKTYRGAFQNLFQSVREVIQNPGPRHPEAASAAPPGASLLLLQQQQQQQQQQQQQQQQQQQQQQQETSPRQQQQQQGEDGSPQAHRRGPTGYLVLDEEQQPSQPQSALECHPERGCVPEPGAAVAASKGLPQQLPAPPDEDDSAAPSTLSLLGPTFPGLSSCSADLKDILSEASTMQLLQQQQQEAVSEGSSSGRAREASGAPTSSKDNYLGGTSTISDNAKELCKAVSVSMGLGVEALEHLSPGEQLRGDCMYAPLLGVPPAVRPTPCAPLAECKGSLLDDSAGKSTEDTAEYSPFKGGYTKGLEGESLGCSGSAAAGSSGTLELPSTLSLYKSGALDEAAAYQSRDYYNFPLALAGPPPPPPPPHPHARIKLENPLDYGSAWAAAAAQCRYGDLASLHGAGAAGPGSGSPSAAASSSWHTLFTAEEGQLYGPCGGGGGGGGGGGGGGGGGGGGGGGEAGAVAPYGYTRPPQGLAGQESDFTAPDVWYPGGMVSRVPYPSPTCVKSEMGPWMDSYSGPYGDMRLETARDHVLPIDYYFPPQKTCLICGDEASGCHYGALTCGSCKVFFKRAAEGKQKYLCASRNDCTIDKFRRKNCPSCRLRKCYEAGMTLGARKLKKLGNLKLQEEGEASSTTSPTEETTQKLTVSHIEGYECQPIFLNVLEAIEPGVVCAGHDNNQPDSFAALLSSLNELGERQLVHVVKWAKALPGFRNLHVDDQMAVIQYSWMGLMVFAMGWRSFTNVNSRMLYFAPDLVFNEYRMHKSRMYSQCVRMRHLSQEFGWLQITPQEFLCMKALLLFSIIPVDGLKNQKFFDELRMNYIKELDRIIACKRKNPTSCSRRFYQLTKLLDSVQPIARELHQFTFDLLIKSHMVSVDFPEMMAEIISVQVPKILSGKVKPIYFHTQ

The test addresses Ratio of Nucleoli Translocation and Cytoplasm, AR (gene 367) (UniProt P10275). Put plainly: UPITT_HCI_U2OS_AR_TIF2_Nucleoli_Cytoplasm_Ratio_Antagonist: University of Pittsburgh U2OS Androgen Receptor-Transcriptional Intermediary Factor 2 (AR-TIF2) Antagonism High Content Imaging Assay for Ratio of Nucleoli Translocation and Cytoplasm (AID 2283999).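 Further: antagonists lower the DHT-driven ratio of nucleolar to cytoplasmic red signal.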 The source says: UPITT_AR_TIF2_PPIB is a cell-based, high-content imaging assay that uses U2OS, a human osteosarcoma cell line, expressing a human androgen receptor fused to red fluorescent protein and the coactivator TIF2 fused to green fluorescent protein. UPITT_HCI_U2OS_AR_TIF2_Nucleoli_Cytoplasm_Ratio_Antagonist is one of four assay components measured from the UPITT_AR_TIF2_PPIB assay. It is designed to make measurements of the ratio of red fluorescence localized in the nucleolar region of the cell nucleus to red fluorescence localized in the cytoplasm as detected with high-content fluorescent imaging.Data from the assay component UPITT_HCI_U2OS_AR_TIF2_Nucleoli_Cytoplasm_Ratio_Antagonist was analyzed into 1 assay endpoint. This assay endpoint, UPITT_HCI_U2OS_AR_TIF2_Nucleoli_Cytoplasm_Ratio_Antagonist, was analyzed in the positive analysis fitting direction relative to DHT as the baseline of activity. Using a type of binding reporter, measures of receptor for loss-of-signal activity can be used to understand the binding at the pathway-level as it relates to the gene AR.
Daughter plates containing 2 uL of 10 mM compounds in DMSO were prepared and replicated from the 384-well Library of Pharmacologically Active Compounds (LOPAC) master plates using the Bravo outfitted with a 384-well transfer head. Aluminum adhesive plate seals were applied with an Abgene Seal-IT 100 (Rochester, NY) plate sealer, and the plates were stored at -20 C in a Matrical MatriMinistore (Spokane, WA) automated compound storage and retrieval system. For screening, LOPAC daughter plates were withdrawn from -20C storage, thawed to ambient temperature, centrifuged 1-2 min at 50 g, and the plate seals were removed before the transfer of 98 uL of serum-free tissue culture medium (SFM) into wells using the BioTek Microflo liquid handler (BioTek, Winooski, VT) to generate a 200 uM intermediate stock concentration of library compounds (2.0% DMSO). The diluted compounds were mixed by repeated aspiration and dispensation using a 384-well P30 dispensing head on the Evolution P3 (EP3) liquid handling platform (PerkinElmer, Waltham, MA) and then 5 uL of diluted compounds was transferred to the wells of assay plates. In the LOPAC screen, compounds were individually tested at a final concentration of 20 uM (0.2% DMSO). After the diluted compounds had been transferred from the daughter plates to the primary HCS assay plates, aluminum adhesive plate seals were applied and the diluted daughter plates were stored frozen at -20C. To confirm active compounds identified in the primary screen, we withdrew the LOPAC daughter plates containing the 200 uM intermediate concentration of library compounds (2.0% DMSO) from -20C storage, thawed them to ambient temperature, centrifuged them for 1-2 min at 50 g, and removed the plate seals. A work list was generated to direct the Multiprobe Janus liquid handling platform (PerkinElmer) to cherry pick 75 uL from the wells of the diluted daughter plates that were flagged active in the primary screen and to reformat these into a 384-well plate hit confirmation daughter plate. Five microliters of primary HCS active compounds was then transferred into triplicate wells of assay plates using a 384-well P30 dispensing head on the Evolution P3 (EP3) liquid handling platform (PerkinElmer). […] Daughter plates containing 2 uL of the serially diluted compounds in DMSO were prepared and replicated from the 384-well serial dilution master plates using the Bravo outfitted with a 384-well transfer head. Aluminum adhesive plate seals were applied and plates were stored at -20C. For testing in the bioassays, daughter plates were withdrawn from -20C storage, thawed to ambient temperature, centrifuged for 1-2 min at 50 g, and the plate seals were removed before the transfer of 38 uL of SFM into wells using the BioTek Microflo liquid handler (BioTek) to generate an intermediate stock concentration of library compounds ranging from 1.95 to 500 uM (5.0% DMSO). […]
Consider `CCCN(C1CCN(C(=O)C2CCNCC2)CC1)[C@@H]1CCc2ccc(OC)cc2C1`, for which the outcome was inactive.

`Cc1ccc(N)cc1O`: the result was inactive.

For the compound `CCOc1cccc(-n2cc(C(=O)N3CCN(c4cc(C(=O)O)c5ccccc5c4)CC3)nc2-c2ccc(C)cc2)c1`, the result was inactive.

With `CC(C)=CCCC(C)CCO` (stereo not drawn), the outcome was inactive.

In general, AC50 refers to the concentration giving half of the maximal activity seen. In the case of `Oc1ccc2c(c1)-c1ccccc1C2`, the AC50 is 7.43 µM (active).

`CCCCCCc1ccc(O)cc1O`: the outcome was inactive.

Turning to `O=C(O)c1cccc(N(Cc2cccnc2)c2ccc(OC(F)F)c(OC(F)F)c2)c1`, the outcome was inactive.

As to `Fc1ccccc1[C@@H](F)COC1CCC(Nc2ncnc3[nH]ncc23)CC1` (stereo partly drawn), the result was inactive.

In the case of `CC1(C)C(=O)N(Br)C(=O)N1Br`, the result was inactive.

Regarding `CN(C)c1ccc(N=NS(=O)(=O)O)cc1`, the result was inactive.

Take `CNS(=O)(=O)c1cc(C(=O)N2CCC(CCN3C4CCC3CC(n3c(C)nc5ccccc53)C4)(c3cccc(F)c3)CC2)c(Cl)cc1F` (stereo not drawn): the result was inactive.

On to `CCNc1ccccc1`, for which the result was inactive.

`O=C(CCCCCCCCc1cccnc1)N1CCC(C=C(c2ccccc2)c2ccccc2)CC1`: the result was inactive.
